# Key:
# Assay type in all cases: functional
# [1] = target: Solute carrier family 2, facilitated glucose transporter member 1 (Homo sapiens) (UniProt P11166); test: ST_JUDE_LEISH: Cytotoxicity at 2uM final concentration against transgenic Leishmania Mexicana promastigotes LmGLUT1 that are glucose transport deficient and complemented with the human glucose transporter GLUT1. Activity is measured by DNA content using SYBR green in vitro
# [2] = target: Hexose transporter 1 (Plasmodium falciparum) (UniProt O97467); test: ST_JUDE_LEISH: Cytotoxicity at 2uM final concentration against transgenic Leishmania Mexicana promastigotes LmPfHT that are glucose transport deficient and complemented with the Plasmodium falciparum hexose transporter. Activity is measured by DNA content using SYBR green in vitro
# [3] = target: Glucose transporter (Leishmania mexicana) (UniProt O61059); test: ST_JUDE_LEISH: Cytotoxicity at 2uM final concentration against transgenic Leishmania Mexicana promastigotes LmGT2 that are glucose transport deficient and complemented with the L. Mexicana glucose transporter 2. Activity is measured by DNA content using SYBR green in vitro
# Chain of Solute carrier family 2, facilitated glucose transporter member 1 (Homo sapiens) (P11166 whole entry): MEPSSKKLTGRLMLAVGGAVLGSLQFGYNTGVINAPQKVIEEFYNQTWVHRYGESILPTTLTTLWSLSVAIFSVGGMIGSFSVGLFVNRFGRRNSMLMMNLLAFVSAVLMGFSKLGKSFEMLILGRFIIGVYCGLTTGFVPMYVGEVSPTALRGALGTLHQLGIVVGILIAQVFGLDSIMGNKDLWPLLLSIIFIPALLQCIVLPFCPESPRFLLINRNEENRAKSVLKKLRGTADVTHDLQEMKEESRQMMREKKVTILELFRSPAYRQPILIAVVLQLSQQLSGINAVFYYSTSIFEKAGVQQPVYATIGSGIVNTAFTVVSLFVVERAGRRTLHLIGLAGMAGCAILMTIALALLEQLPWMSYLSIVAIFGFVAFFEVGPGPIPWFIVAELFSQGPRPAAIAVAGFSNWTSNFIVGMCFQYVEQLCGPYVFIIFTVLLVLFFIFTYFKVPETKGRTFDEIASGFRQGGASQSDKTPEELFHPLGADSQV
SMILES,inhibition [1],inhibition [2],inhibition [3]
COc1ccc(Nc2ccnc3cc(-c4ccccn4)ccc23)cc1OC,1.2%,0.73%,-0.54%
CCCCNc1nccc2ccc(-c3ccncc3)cc12,3.45%,4.02%,4.26%
CC(C)(C)c1ccc2[nH]c(-c3ccc(/C=C/C(=O)NCc4cccc(C(F)(F)F)c4)cc3)nc2c1,3.32%,5.66%,2.22%
CCN(CC)CCN(Cc1ccc(-c2ccc(C(F)(F)F)cc2)cc1)C(=O)Cn1c(CCc2ccc(F)cc2)nc(=O)c2ccccc21,2.98%,2.96%,3.33%
COc1ccc2c(c1)nc(CNC(=N)N)n2Cc1ccc(Cl)cc1,1.63%,1.08%,1.85%
Cc1cc(Cl)ccc1N(Cc1ccccc1)c1ccnc(Cl)n1,1.11%,1.68%,0.11%
Cc1ccc(NC(=O)c2ccc3ncccc3c2)cc1OC1CCN(Cc2ccco2)C1 (centres undefined),0.45%,1.05%,1.55%
N#Cc1ccc(C=Cc2nccc3c2[nH]c2ccccc23)cc1,10.9%,9.49%,9.13%
CN1CCN(c2cccc(-c3nnc(-c4cccc(OCC(=O)NCc5ccc(C(F)(F)F)cc5)c4)o3)c2)CC1,1.77%,1.65%,2.47%
Cc1ccccc1C1CCN(C2CCC(NC(=O)/C=C/c3cc(F)ccc3C(F)(F)F)CC2)CC1 (centres undefined),0.1%,-0.94%,1.99%
COc1ccc2cc(CNCCCCCCNCc3ccc4cc(OC)ccc4c3)ccc2c1,107%,107%,103%
CN(C)C(CNC(=O)c1cc(-c2ccncc2)c(-c2cc3ccccc3[nH]2)o1)c1ccccc1 (centres undefined),3.53%,2.32%,2.06%
CCCCCCCC1CCN(C[C@H](O)c2ccnc3ccc(OC)cc23)CC1,2.75%,0.96%,2.08%
CCCN(CCC)CCCCC(C)Nc1c2ccc(Cl)cc2nc2ccc(OC)cc12 (centres undefined),8.02%,8.65%,9.34%
Nc1c(-c2ccc(C(=O)NCCNCc3ccccc3)cc2)cnn1-c1ccc(C(F)(F)F)cc1,3.28%,2.76%,-0.31%
CC1(CCCCN2CCC(Oc3ccc(F)cc3F)CC2)C(=O)Nc2ccccc21 (centres undefined),3.9%,3.15%,5.35%
CN1CCN(c2ccnc3ccc(NC(=O)Nc4cccc5ccccc45)cc23)CC1,1.43%,-0.09%,1.87%
COc1cc(OC)c(NC(=O)C2c3ccccc3C(=O)N(C)C2c2cccs2)cc1Cl (centres undefined),2.2%,5.87%,5.98%
Cc1ccc(CN2CCC(Oc3cccc(NC(=O)c4ccc(C(F)(F)F)cc4)c3)CC2)cc1,5.11%,0.79%,3.6%
O=C(Nc1ccc2c(c1)CCC2)c1cccc(CN2CCCN(Cc3cccc(O)c3)CC2)c1,1.77%,-2.6%,-0.46%
NC12CC3CC(CC(C3)C1)C2,5.47%,5.42%,4.45%
O=C(Nc1ccc(Cn2nc(Cl)c(N3CCCNCC3)cc2=O)cc1)Nc1ccc(-c2ccccc2)cc1,19.7%,15.5%,16.6%
Fc1ccc2[nH]c(-c3ccc(-c4ccc(CNCCc5cccnc5)cc4)s3)nc2c1,6.23%,3.19%,3.21%

# Source: ChEMBL document CHEMBL3433997, “St. Jude Leishmania screening dataset” (2016)
